Columns and labels:
dAsCas12a WT = dAsCas12a WT (Acidaminococcus sp., UniProt U2UMQ6 1-1307, D908A;E993A;D1235A); experiment: Spec-seq (native PAGE EMSA with sequencing of bound and unbound); 25 mM Tris-HCl pH 7.4, 150 mM KCl, 5 mM MgCl2, 10% glycerol, 1 mM DTT, 40 ng/uL salmon sperm DNA; 400 nM Cas12a, 480 nM crRNA, 50 nM library, 37 C 1 h; native P; high values mean tight binding
dAsCas12a Ultra = dAsCas12a Ultra (Acidaminococcus sp., UniProt U2UMQ6 1-1307, M537R;F870L;D908A;E993A;D1235A); experiment: Spec-seq (native PAGE EMSA with sequencing of bound and unbound); 25 mM Tris-HCl pH 7.4, 150 mM KCl, 5 mM MgCl2, 10% glycerol, 1 mM DTT, 40 ng/uL salmon sperm DNA; 400 nM Cas12a, 480 nM crRNA, 50 nM library, 37 C 1 h; native PAGE at room temperature; high values mean tight binding; details: protein: recombinant
dAsCas12a E174R = dAsCas12a E174R (Acidaminococcus sp., UniProt U2UMQ6 1-1307, E174R;D908A;E993A;D1235A); experiment: as above; details: protein: recombinant;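 further: relative affinity from the bound to unbound sequence frequency ratio in Spec-seq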
dAsCas12a S542R = dAsCas12a S542R (Acidaminococcus sp., UniProt U2UMQ6 1-1307, S542R;D908A;E993A;D1235A); experiment: as above; details: protein: recombinant;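 further: relative affinity from the bound to unbound sequence frequency ratio in Spec-seq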
dAsCas12a K548R = dAsCas12a K548R (Acidaminococcus sp., UniProt U2UMQ6 1-1307, K548R;D908A;E993A;D1235A); experiment: as above; details: protein: recombinant
d-enCas12a = d-enCas12a (Acidaminococcus sp., UniProt U2UMQ6 1-1307, E174R;S542R;K548R;D908A;E993A;D1235A); experiment: as above; details: protein: recombinant
d-enCas12a-Ultra = d-enCas12a-Ultra (Acidaminococcus sp., UniProt U2UMQ6 1-1307, E174R;S542R;K548R;M537R;F870L;D908A;E993A;D1235A); experiment: as above; details: protein: recombinant;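 further: relative affinity from the bound to unbound sequence frequency ratio in Spec-seq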

| Binder | binding signal (dAsCas12a WT) [lnKA] | binding signal (dAsCas12a Ultra) [lnKA] | binding signal (dAsCas12a E174R) [lnKA] | binding signal (dAsCas12a S542R) [lnKA] | binding signal (dAsCas12a K548R) [lnKA] | binding signal (d-enCas12a) [lnKA] | binding signal (d-enCas12a-Ultra) [lnKA] |
| --- | --- | --- | --- | --- | --- | --- | --- |
| TTCT (dsDNA) DNA 1: GCTATCTAGTGCTCAGTACGCACTGTTCTAGGAAACTTCTGGCAGGACCAGGTCATGAGATCGGAAGAGCACACGTCTGAACTCCAGTCA DNA 2: TGACTGGAGTTCAGACGTGTGCTCTTCCGATCTCATGACCTGGTCCTGCCAGAAGTTTCCTAGAACAGTGCGTACTGAGCACTAGATAGC RNA: AAUUUCUACUCUUGUAGAUAGGAAACUUCUGGCAGGACC | -8.65 | -6.53 | -6.23 | -3.26 | -8.32 | -0.829 | -0.251 |
| TCTG (dsDNA) DNA 1: GCTATCTAGTGCTCAGTACGCACTGTCTGAGGAAACTTCTGGCAGGACCAGGTCATGAGATCGGAAGAGCACACGTCTGAACTCCAGTCA DNA 2: TGACTGGAGTTCAGACGTGTGCTCTTCCGATCTCATGACCTGGTCCTGCCAGAAGTTTCCTCAGACAGTGCGTACTGAGCACTAGATAGC RNA: AAUUUCUACUCUUGUAGAUAGGAAACUUCUGGCAGGACC | -6.99 | -4.53 | -4.57 | -5.38 |  | -4.86 | -1.79 |
| TGTA (dsDNA) DNA 1: GCTATCTAGTGCTCAGTACGCACTGTGTAAGGAAACTTCTGGCAGGACCAGGTCATGAGATCGGAAGAGCACACGTCTGAACTCCAGTCA DNA 2: TGACTGGAGTTCAGACGTGTGCTCTTCCGATCTCATGACCTGGTCCTGCCAGAAGTTTCCTTACACAGTGCGTACTGAGCACTAGATAGC RNA: AAUUUCUACUCUUGUAGAUAGGAAACUUCUGGCAGGACC | -7.99 | -6.4 | -6.64 | -6.54 | -7.23 | -0.876 | -0.296 |
| TTCC (dsDNA) DNA 1: GCTATCTAGTGCTCAGTACGCACTGTTCCAGGAAACTTCTGGCAGGACCAGGTCATGAGATCGGAAGAGCACACGTCTGAACTCCAGTCA DNA 2: TGACTGGAGTTCAGACGTGTGCTCTTCCGATCTCATGACCTGGTCCTGCCAGAAGTTTCCTGGAACAGTGCGTACTGAGCACTAGATAGC RNA: AAUUUCUACUCUUGUAGAUAGGAAACUUCUGGCAGGACC | -7.28 | -4.81 | -4.78 | -1.16 | -6.53 | -0.274 | -0.0946 |
| TTGA (dsDNA) DNA 1: GCTATCTAGTGCTCAGTACGCACTGTTGAAGGAAACTTCTGGCAGGACCAGGTCATGAGATCGGAAGAGCACACGTCTGAACTCCAGTCA DNA 2: TGACTGGAGTTCAGACGTGTGCTCTTCCGATCTCATGACCTGGTCCTGCCAGAAGTTTCCTTCAACAGTGCGTACTGAGCACTAGATAGC RNA: AAUUUCUACUCUUGUAGAUAGGAAACUUCUGGCAGGACC | -8.14 | -6.6 | -7.49 | -6.46 | -8.53 | -4.32 | -2.04 |
| TTAA (dsDNA) DNA 1: GCTATCTAGTGCTCAGTACGCACTGTTAAAGGAAACTTCTGGCAGGACCAGGTCATGAGATCGGAAGAGCACACGTCTGAACTCCAGTCA DNA 2: TGACTGGAGTTCAGACGTGTGCTCTTCCGATCTCATGACCTGGTCCTGCCAGAAGTTTCCTTTAACAGTGCGTACTGAGCACTAGATAGC RNA: AAUUUCUACUCUUGUAGAUAGGAAACUUCUGGCAGGACC | -8.61 | -7.33 | -7.28 | -6.82 | -8.66 | -3.79 | -1.68 |
| TTAC (dsDNA) DNA 1: GCTATCTAGTGCTCAGTACGCACTGTTACAGGAAACTTCTGGCAGGACCAGGTCATGAGATCGGAAGAGCACACGTCTGAACTCCAGTCA DNA 2: TGACTGGAGTTCAGACGTGTGCTCTTCCGATCTCATGACCTGGTCCTGCCAGAAGTTTCCTGTAACAGTGCGTACTGAGCACTAGATAGC RNA: AAUUUCUACUCUUGUAGAUAGGAAACUUCUGGCAGGACC | -8.99 | -7.13 | -6.79 | -6.51 | -8.18 | -1.59 | -0.507 |

From publication PMC8222333, “AsCas12a ultra nuclease facilitates the rapid generation of therapeutic cell medicines”
